Here are results for one sequence from article PMC7862700, “An all-to-all approach to the identification of sequence-specific readers for epigenetic DNA modifications on cytosine”.

Common to all, as to test: DAPPL (digital affinity profiling via proximity ligation, sequencing); 10 mM Tris-HCl pH 7.5, 50 mM NaCl, 1 mM DTT, 4% glycerol, room temperature, 30 min; GST-TFs on glutathione beads, 16-mer random dsDNA library, 0.1% formaldehyde crosslink after washing; high values mean tight binding
One test concerns the target T1, FEV (Homo sapiens, UniProt Q99581 1-238).
T1 sequence: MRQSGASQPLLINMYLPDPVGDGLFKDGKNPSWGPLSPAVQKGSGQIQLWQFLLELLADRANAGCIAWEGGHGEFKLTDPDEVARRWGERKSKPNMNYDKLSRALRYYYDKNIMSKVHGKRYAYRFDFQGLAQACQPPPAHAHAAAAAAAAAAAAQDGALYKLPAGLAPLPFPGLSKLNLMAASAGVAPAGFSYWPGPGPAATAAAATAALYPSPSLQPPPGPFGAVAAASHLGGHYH
The conditions noted are these: protein: recombinant; tags: N-terminal GST; dsDNA, one strand shown. The method in brief:
(§1)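 Beads coated with glutathione captured GST-fused human transcription factors that had been expressed in yeast, and the factors were then given DNA barcodes and pooled with a tag-only sample. The pools were incubated with 200 nmole of a random double-stranded 16-mer DNA library in Tris/NaCl/DTT/glycerol buffer for 30 min at room temperature, washed, crosslinked with 0.1% formaldehyde and proximity-ligated with BsaI/T4 ligase at 37 °C for 1 h. PCR amplification and Illumina NextSeq500 sequencing came last. Binding signal is each hexamer's read frequency for a factor divided by its frequency for the tag-only sample.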

The target of a further test is ETV5 (Homo sapiens, UniProt P41161 1-510). The conditions noted are these: protein: recombinant; tags: N-terminal GST; dsDNA, one strand shown. The method in brief: as §1
In a further test the target is HSF1 (Homo sapiens, UniProt Q00613 1-529). The conditions noted are these: protein: recombinant; tags: N-terminal GST; chain copies: 3; dsDNA, one strand shown. Put shortly:
as §1

The next test concerns the target T2, SPIC (Homo sapiens, UniProt Q8N5J4 1-248).
T2 sequence: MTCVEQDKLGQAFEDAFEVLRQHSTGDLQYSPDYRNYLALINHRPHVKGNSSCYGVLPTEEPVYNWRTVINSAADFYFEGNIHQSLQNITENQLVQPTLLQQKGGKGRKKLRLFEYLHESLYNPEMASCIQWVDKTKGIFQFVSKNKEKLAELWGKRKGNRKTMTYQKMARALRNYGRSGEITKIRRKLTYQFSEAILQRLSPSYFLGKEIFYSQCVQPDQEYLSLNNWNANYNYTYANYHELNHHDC
The conditions noted are these: protein: recombinant; tags: N-terminal GST; dsDNA, one strand shown. The method in brief: as §1

The next test deals with ELF4 (Homo sapiens, UniProt Q99607 1-663). The note with it: protein: recombinant; tags: N-terminal GST; dsDNA, one strand shown. Put shortly: as §1
In another test the target is T3, ELK4 (Homo sapiens, UniProt P28324-2 1-405).
T3 sequence: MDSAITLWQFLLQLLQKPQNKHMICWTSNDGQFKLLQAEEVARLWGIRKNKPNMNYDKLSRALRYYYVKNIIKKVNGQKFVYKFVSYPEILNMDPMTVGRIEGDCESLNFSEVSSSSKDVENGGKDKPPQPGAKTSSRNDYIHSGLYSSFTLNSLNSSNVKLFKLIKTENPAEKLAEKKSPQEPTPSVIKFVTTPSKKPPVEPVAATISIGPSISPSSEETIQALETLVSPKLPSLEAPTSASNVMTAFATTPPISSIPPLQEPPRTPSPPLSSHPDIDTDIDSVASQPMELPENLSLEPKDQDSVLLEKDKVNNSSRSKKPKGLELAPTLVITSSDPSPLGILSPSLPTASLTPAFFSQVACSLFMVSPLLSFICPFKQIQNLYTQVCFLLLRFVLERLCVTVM
The conditions noted are these: protein: recombinant; tags: N-terminal GST; dsDNA, one strand shown. The method in brief: as §1

The target in the next test is T4, ETV2 (Homo sapiens, UniProt O00321 1-342).
T4 sequence: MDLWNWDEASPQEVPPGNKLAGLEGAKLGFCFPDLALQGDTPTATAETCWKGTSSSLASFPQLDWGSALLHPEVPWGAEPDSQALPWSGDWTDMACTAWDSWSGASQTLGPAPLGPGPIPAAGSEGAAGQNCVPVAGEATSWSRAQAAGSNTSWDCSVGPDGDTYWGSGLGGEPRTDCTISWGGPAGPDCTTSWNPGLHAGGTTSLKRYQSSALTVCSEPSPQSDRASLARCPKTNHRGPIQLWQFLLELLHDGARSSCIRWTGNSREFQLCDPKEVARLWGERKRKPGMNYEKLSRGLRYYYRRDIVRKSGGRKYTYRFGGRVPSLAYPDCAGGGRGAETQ
The note with it: protein: recombinant; tags: N-terminal GST; dsDNA, one strand shown. The method in brief:
as §1

The target in another test is T5, ELF3 (Homo sapiens, UniProt P78545 1-371).
T5 sequence: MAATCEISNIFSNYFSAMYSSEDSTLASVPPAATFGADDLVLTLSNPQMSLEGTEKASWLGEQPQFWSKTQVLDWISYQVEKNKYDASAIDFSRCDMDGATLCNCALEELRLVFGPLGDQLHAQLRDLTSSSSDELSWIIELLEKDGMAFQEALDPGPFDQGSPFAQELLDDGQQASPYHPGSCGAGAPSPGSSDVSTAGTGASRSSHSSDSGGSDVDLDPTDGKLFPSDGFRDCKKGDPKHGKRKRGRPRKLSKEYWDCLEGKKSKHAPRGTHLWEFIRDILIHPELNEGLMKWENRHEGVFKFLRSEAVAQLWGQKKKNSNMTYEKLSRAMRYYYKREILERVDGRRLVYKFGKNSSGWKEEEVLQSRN
The note with it: protein: recombinant; tags: N-terminal GST; dsDNA, one strand shown. Put shortly: as §1

The target of the next test is CRX (Homo sapiens, UniProt O43186 1-299). The note with it: protein: recombinant; tags: N-terminal GST; dsDNA, one strand shown. Put shortly:
as §1

For another test, the target named is ETV1 (Homo sapiens, UniProt P50549 1-477). The note with it: protein: recombinant; tags: N-terminal GST; dsDNA, one strand shown. The method in brief: as §1
The target of the next test is T6, ERF (Homo sapiens, UniProt P50548 1-548).
T6 sequence: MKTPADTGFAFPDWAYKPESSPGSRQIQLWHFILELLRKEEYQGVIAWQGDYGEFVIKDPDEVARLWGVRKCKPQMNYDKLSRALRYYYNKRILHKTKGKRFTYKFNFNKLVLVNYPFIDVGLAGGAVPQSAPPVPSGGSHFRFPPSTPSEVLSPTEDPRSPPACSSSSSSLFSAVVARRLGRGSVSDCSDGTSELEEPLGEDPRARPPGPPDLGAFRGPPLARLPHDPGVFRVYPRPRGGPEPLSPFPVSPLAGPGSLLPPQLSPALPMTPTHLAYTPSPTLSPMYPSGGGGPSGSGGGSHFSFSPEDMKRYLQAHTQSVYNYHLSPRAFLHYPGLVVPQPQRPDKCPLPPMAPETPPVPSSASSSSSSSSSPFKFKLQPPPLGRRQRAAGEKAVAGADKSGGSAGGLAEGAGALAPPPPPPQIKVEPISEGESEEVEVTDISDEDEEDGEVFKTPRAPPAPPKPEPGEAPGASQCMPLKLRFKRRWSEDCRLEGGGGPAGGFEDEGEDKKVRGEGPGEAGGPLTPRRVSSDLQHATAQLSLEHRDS
The conditions noted are these: protein: recombinant; tags: N-terminal GST; dsDNA, one strand shown. Put shortly: as §1

The target of the next test is T7, ETV3L (Homo sapiens, UniProt Q6ZN32 1-361).
T7 sequence: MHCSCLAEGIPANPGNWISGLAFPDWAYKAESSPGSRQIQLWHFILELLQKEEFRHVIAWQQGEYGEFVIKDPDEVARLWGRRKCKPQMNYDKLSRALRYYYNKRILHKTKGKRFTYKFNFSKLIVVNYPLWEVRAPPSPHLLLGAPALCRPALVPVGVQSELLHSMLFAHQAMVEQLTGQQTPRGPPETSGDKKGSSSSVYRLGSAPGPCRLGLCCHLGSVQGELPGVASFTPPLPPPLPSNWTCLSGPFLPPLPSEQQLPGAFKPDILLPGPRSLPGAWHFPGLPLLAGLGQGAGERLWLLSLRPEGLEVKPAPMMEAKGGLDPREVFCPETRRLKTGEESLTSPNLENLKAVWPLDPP
The conditions noted are these: protein: recombinant; tags: N-terminal GST; dsDNA, one strand shown. The method in brief: as §1

The next test concerns the target T8, ETS2 (Homo sapiens, UniProt P15036 1-469).
T8 sequence: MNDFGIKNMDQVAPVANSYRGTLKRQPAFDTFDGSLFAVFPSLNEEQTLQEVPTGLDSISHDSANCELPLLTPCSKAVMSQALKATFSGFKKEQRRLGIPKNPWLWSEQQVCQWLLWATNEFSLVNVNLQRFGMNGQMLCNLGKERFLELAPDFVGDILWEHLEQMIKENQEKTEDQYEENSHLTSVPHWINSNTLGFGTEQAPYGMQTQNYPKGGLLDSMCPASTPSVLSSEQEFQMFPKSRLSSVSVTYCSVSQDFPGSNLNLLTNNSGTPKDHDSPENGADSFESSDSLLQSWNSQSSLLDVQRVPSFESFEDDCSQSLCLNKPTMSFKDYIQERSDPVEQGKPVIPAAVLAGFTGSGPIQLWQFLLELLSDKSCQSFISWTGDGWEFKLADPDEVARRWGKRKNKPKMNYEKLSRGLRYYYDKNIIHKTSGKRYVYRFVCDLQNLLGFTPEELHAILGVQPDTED
The note with it: protein: recombinant; tags: N-terminal GST; dsDNA, one strand shown. Put shortly: as §1

The target in a further test is T9, SPDEF (Homo sapiens, UniProt O95238 1-335).
T9 sequence: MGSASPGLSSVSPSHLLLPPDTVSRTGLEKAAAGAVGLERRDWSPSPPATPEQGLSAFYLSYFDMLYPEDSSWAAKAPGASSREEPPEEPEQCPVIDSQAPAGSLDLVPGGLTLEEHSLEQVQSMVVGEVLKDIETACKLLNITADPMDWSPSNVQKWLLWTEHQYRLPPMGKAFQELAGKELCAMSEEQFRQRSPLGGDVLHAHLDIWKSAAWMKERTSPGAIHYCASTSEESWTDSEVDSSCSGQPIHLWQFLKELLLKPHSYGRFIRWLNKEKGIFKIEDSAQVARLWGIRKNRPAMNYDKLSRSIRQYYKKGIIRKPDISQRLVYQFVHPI
The note with it: protein: recombinant; tags: N-terminal GST; dsDNA, one strand shown. Put shortly:
as §1

A further test addresses T10, ETV7 (Homo sapiens, UniProt Q9Y603 1-341).
T10 sequence: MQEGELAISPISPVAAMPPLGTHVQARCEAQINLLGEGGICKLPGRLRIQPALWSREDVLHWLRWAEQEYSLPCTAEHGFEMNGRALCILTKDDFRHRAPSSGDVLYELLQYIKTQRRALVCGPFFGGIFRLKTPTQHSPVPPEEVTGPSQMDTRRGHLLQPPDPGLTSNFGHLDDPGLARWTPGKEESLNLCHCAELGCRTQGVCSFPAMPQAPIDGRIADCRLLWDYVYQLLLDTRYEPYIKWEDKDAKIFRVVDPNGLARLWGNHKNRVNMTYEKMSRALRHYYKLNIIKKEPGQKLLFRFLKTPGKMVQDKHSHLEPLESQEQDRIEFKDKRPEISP
The conditions noted are these: protein: recombinant; tags: N-terminal GST; dsDNA, one strand shown. The method in brief: as §1

The target in a further test is T11, ELF5 (Homo sapiens, UniProt Q9UKW6-2 1-255).
T11 sequence: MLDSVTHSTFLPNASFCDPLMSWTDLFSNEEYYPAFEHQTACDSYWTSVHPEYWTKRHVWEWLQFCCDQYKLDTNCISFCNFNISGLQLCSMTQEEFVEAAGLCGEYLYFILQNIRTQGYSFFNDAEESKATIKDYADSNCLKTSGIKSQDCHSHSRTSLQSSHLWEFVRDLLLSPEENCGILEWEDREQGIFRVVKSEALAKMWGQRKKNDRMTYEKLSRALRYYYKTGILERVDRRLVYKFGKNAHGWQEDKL
The note with it: protein: recombinant; tags: N-terminal GST; dsDNA, one strand shown. The method in brief: as §1

For a further test, the target named is T12, ETV3 (Homo sapiens, UniProt P41162-2 1-143).
T12 sequence: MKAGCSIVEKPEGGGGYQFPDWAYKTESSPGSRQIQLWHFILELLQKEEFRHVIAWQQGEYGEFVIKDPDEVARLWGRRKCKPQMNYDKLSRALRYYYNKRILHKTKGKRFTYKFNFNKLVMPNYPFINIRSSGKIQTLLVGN
The conditions noted are these: protein: recombinant; tags: N-terminal GST; dsDNA, one strand shown. The method in brief:
as §1

The target in a further test is ETV6 (Homo sapiens, UniProt P41212 1-452). The note with it: protein: recombinant; tags: N-terminal GST; dsDNA, one strand shown. The method in brief: as §1
Sequence of ETV6 (P41212 whole entry): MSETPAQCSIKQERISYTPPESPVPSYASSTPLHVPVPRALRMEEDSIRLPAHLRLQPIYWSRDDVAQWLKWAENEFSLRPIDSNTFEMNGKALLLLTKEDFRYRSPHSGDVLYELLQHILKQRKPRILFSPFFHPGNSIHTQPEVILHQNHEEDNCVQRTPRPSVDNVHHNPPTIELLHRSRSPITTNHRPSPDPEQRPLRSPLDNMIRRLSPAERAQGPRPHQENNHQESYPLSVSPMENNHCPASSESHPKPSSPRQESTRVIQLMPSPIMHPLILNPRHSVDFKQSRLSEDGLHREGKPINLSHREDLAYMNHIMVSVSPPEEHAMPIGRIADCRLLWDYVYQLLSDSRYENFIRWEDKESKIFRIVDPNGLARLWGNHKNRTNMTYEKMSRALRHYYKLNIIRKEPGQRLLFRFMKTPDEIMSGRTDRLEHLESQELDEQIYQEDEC

Sequence of ELF4 (Q99607 whole entry): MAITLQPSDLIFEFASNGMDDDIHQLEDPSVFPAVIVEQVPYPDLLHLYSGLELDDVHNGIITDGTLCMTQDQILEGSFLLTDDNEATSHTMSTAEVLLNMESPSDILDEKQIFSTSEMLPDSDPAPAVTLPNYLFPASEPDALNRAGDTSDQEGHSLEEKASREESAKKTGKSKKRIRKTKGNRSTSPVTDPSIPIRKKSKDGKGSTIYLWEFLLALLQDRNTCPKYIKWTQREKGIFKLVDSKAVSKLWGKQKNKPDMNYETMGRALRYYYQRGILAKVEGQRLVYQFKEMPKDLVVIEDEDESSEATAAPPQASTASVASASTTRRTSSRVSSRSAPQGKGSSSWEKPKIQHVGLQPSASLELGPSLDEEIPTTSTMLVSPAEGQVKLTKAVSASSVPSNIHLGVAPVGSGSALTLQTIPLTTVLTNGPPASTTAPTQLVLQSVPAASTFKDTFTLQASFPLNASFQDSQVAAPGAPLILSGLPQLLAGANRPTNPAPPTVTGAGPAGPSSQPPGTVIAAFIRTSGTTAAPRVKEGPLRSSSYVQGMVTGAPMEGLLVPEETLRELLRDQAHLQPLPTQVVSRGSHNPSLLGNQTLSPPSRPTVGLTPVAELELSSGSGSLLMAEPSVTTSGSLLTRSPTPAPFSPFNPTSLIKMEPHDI
Sequence of ETV1 (P50549 whole entry): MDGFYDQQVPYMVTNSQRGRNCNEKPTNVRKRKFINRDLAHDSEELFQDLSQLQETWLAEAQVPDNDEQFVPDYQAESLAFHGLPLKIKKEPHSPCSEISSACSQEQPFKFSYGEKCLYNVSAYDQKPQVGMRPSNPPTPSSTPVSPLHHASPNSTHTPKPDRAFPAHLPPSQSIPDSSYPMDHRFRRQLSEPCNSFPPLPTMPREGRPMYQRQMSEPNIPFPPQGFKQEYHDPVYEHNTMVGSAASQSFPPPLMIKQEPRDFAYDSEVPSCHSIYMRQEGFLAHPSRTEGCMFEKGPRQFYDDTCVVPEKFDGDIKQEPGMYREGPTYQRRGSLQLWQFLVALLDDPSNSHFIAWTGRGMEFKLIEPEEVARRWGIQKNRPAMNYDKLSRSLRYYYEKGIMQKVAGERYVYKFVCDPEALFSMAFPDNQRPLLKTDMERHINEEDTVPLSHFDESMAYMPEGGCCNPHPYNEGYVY
Sequence of ETV5 (P41161 whole entry): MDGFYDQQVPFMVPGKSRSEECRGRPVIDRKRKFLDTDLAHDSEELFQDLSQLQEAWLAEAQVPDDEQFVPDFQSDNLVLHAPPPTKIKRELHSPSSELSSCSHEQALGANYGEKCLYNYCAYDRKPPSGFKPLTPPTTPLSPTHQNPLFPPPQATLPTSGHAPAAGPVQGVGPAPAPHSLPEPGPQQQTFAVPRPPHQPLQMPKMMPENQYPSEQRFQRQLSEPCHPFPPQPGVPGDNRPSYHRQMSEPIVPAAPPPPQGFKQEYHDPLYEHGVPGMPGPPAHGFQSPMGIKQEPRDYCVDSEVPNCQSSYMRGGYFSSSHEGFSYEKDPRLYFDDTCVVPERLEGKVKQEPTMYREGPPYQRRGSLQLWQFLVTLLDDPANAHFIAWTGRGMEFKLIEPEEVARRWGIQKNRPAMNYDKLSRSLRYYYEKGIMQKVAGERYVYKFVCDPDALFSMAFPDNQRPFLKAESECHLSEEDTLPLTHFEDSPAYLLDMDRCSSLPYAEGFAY
Sequence of HSF1 (Q00613 whole entry): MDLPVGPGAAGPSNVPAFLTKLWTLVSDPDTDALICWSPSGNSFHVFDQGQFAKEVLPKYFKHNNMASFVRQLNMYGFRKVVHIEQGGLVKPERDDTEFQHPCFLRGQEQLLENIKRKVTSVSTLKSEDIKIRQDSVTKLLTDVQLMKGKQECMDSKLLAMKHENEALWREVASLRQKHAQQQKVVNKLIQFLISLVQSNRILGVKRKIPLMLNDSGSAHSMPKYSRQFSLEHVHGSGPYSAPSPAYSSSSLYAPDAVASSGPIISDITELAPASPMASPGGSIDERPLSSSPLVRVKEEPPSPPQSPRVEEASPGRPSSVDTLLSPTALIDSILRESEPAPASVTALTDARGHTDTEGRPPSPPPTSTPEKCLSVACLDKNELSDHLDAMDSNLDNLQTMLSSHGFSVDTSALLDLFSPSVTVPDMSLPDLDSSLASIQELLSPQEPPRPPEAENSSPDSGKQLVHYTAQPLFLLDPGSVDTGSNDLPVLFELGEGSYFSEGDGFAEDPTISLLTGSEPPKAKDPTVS
Sequence of CRX (O43186 whole entry): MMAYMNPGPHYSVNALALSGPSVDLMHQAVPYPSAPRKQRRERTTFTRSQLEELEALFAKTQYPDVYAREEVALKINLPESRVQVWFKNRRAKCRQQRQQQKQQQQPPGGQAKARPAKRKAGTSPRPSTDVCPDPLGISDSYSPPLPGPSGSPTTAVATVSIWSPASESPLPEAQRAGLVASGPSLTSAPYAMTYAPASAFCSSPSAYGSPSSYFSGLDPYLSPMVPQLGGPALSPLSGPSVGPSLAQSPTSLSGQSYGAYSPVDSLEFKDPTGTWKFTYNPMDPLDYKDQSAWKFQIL

As to TATGGC, the binding signal was 1.36 fold enrichment (6-mer frequency, TF over GST control) with FEV; 1.33 fold enrichment (6-mer frequency, TF over GST control) with ETV5; 1.2 fold enrichment (6-mer frequency, TF over GST control) with HSF1; 1.17 fold enrichment (6-mer frequency, TF over GST control) with SPIC; 1.2 fold enrichment (6-mer frequency, TF over GST control) in the test with ELF4; 1.2 fold enrichment (6-mer frequency, TF over GST control) with ELK4. For the same sequence, the binding signal with ETV2 was 1.41 fold enrichment (6-mer frequency, TF over GST control); with ELF3, 1.29 fold enrichment (6-mer frequency, TF over GST control); with CRX it was 1.34 fold enrichment (6-mer frequency, TF over GST control); with ETV1, 1.25 fold enrichment (6-mer frequency, TF over GST control); in the test with ERF, 1.25 fold enrichment (6-mer frequency, TF over GST control); in the test with ETV3L, 1.23 fold enrichment (6-mer frequency, TF over GST control). In addition, the binding signal was 1.2 fold enrichment (6-mer frequency, TF over GST control) with ETS2; 1.27 fold enrichment (6-mer frequency, TF over GST control) with SPDEF; 1.26 fold enrichment (6-mer frequency, TF over GST control) with ETV7; 1.23 fold enrichment (6-mer frequency, TF over GST control) in the test with ELF5; 1.31 fold enrichment (6-mer frequency, TF over GST control) with ETV3; 1.29 fold enrichment (6-mer frequency, TF over GST control) with ETV6.
